Mcl1-Noxa inh: Mcl-1/Noxa interaction inhibition; Q07820; inhibition, % at 21.7 µM; TR-FRET Mcl-1/Noxa peptide binding, 2 h; AID 1022; hit rate 1.5% among 220,000;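 active = compounds that cut the protein-peptide binding signal by more than 50% relative to plate controls in a single-dose test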;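 also: His-tagged Mcl-1 with rhodamine Noxa BH3 peptide and terbium anti-His antibody; 0% = Mcl-1 plus Noxa peptide wells and 100% = peptide-only wells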
Target sequence (Q07820 whole entry, looked up): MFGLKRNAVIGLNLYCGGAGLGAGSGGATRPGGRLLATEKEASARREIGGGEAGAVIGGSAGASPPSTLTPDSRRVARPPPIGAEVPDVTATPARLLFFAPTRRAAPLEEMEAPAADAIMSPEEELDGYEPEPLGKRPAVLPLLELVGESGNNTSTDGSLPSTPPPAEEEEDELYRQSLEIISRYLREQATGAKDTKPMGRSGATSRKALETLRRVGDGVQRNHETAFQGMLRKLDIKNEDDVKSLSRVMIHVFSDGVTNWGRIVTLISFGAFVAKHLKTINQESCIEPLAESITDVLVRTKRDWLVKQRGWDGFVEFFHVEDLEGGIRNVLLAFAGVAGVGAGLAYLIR
Mcl1-Bid inh: Mcl-1/Bid interaction inhibition. Q07820. TR-FRET Mcl-1/Bid-Dy647 peptide binding, 1536-well. inhibition, % at 21.7 µM. hit rate 0.97% among 220,000;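 active = compounds that cut the binding signal by more than half at the single screening dose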;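 also: His-tagged Mcl-1 with europium anti-His antibody binding Bid BH3 peptide; 0% = Mcl-1 plus peptide wells and 100% = peptide-only wells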
Bim-Mcl-1: disrupts Bim peptide binding to human Mcl-1. Q07820. Bead-based flow cytometry, Bim peptide-Mcl-1 binding. inhibition, % at 10 µM. hit rate 0.1% among 190,000; in the data active = inhibition above about 40%;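 also: 0% = no compound tracer wells and 100% = peptide blocker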
Arbovirus inh: blocks arbovirus infection | arbovirus infection cell-based antiviral screen | AID 1251 | inhibition, % at 10 µM | hit rate 0.37% among 200,000; in the data active = inhibition above about 30%
14-3-3 Bad PPI: disrupts binding of bovine 14-3-3 zeta to phospho-Bad peptide | P63103 | TR-FRET 14-3-3zeta/Dy647-pBad peptide displacement, 1 h | inhibition, % at 21.7 µM | hit rate 0.71% among 220,000 | AID 781;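 active = inhibition above about 70%, limit read from the data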;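 also: 0% = full 14-3-3 plus peptide FRET controls and 100% = background without 14-3-3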
Target sequence (P63103 whole entry, looked up): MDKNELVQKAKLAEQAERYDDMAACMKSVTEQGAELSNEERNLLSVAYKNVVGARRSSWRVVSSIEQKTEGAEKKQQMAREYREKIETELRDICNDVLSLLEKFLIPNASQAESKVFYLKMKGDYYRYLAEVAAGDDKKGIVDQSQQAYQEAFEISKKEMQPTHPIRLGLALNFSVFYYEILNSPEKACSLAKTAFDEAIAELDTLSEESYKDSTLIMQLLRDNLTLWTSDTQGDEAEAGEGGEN
Active calls of the source: *; . = no result given; ! = a repeat was not active; [ ] = remark or other dose. Rows were chosen to be rich in hits. Some 3% of all compounds tested hit in one or more screens of this group.

SMILES	Mcl1-Noxa inh	Mcl1-Bid inh	Bim-Mcl-1	Arbovirus inh	14-3-3 Bad PPI
COc1ccc(N2Cc3cccc(C(=O)N4CCN(C(=O)c5ccco5)CC4)c3C2=O)cc1	74*	-26	2	6	3
CC(C)Cc1csc(NC(=O)c2ccc(Cl)cc2)c1C(=O)O	34	22	-4	22	-4
O=C(C1CCC(=O)N1Cc1cccs1)N1CCOCC1 (centres undefined)	16	-16	2	4	-8
O=C(CCc1nc2cccnc2n1Cc1ccccc1)NCCc1ccc(Cl)cc1	6	-12	-4	-2	6
CCCS(=O)(=O)N1CCCC(C(=O)NCCc2ccc(Cl)cc2)C1 (centres undefined)	0	55*	-2	3	13
CCN1CCCc2cc(CN(CCN3CCOCC3)C(=S)Nc3cccc(C)c3)ccc21	64*	-98	-2	6	12
COc1ccc(CNC(=O)CCS(=O)(=O)c2cccc3nonc23)cc1	11	-13	-1	3	-8
CC(C)C1Nc2ccc(C(=O)O)cc2C2C=CCC21 (centres undefined)	42	-57	1	15	-4
O=C(NNc1c(Cl)cccc1Cl)c1cccs1	8	3	.	.	91*
Cc1ccc(C(=O)Nc2ccnc(-c3ccncc3)n2)cc1	4	-26	1	0	-13
COc1ccc(-n2cnc3cc(C(=O)NCCN4CCOCC4)ccc32)cc1	3	-16	0	2	-12
C[c-]1[c-](C)[c-](C)[c-](C)[c-]1C.[Fe].c1cc2nccc(N3CCCC3)[c-]2c1 (centres undefined)	55*!	-107	.	.	23
Cc1ccc2cc(/C=N/NC(=O)[C@H](C)NC(=O)OC(C)(C)C)c(Cl)nc2c1	19	-5	-1	-15	-4
O=C(Nc1ccc(OC(F)F)cc1)c1ncc(Cl)c(Cl)c1Cl	0	5	0	8	98*
COc1ccc(NC(C)C(=O)Nc2ccc(C(C)(C)C)cc2)cc1Cl (centres undefined)	10	3	0	-25	10
CC1=NN(c2ccccc2)C(=O)C1(C)C	4	-1	0	7	2
CCS(=O)(=O)c1nc(S(=O)(=O)c2ccc(C)cc2)c(NCCCN(C)C)s1	11	-14	-3	2	-6
c1ccc(N2CC3CCc4ccccc4C3=N2)cc1 (centres undefined)	-4	-45	.	.	-11
CCOC(=O)c1ccc(NC(=O)Cn2nnc(-c3ccccc3)n2)cc1	-3	2	-4	39*	8
CCCCN(CCCC)CCn1cnc2c([nH]c3ccc(OC)cc32)c1=O	55*	-30	3	-5	4
CC(C)Cc1csc(NC(=O)c2ccccc2Cl)c1C(=O)O	19	-26	-5	66*	-8
Cc1c(-c2ccccc2)sc(N)c1C(=O)N1CCOCC1	7	-11	-1	4	-3
COc1ccc(-c2nnn(CC(=O)NCCc3ccc(OC)c(OC)c3)n2)cc1	2	-2	1	-1	-8
CN(C)c1ccc(/C=C2/SC(=O)N(CCN=C3NS(=O)(=O)c4ccccc43)C2=O)cc1	52*	34	78*	-23	1
COc1ccc([C@@H]2C=C(C(=O)O)O[C@H](OCCCCO)C2)cc1	-2	-27	.	.	-3
SMILES	Mcl1-Noxa inh	Mcl1-Bid inh	Bim-Mcl-1	Arbovirus inh	14-3-3 Bad PPI
Oc1[nH]c2ccccc2c1N=Nc1ncnc2c1oc1ccccc12	65*	10	.	.	46
C/C(=N/NC(=O)c1cc(-c2cccc([N+](=O)[O-])c2)n[nH]1)c1ccc(Cl)cc1	64*	74*	4	7	77*[fluorescence artefact?]
CCn1c(SCc2cccc(F)c2)nc2c(c1=O)SCC2	7	-23	-1	11	-12
Cc1cc(C)nc(/N=C(\N)N2CCCCCC2)n1	-6	-13	-5	-2	-1
CCOC(=O)c1ccc2c(c1)C1C=CCC1C(C(=O)O)N2 (centres undefined)	104*	62*	3	0	65
Cc1cc(NC(=O)CN(C)CCOc2ccccc2)ccc1Br	27	19	-1	-16	2
O=C(N/N=C\C=C\c1ccco1)c1cc(-c2ccc3ccccc3c2)n[nH]1	93*	-14	-4	-1	-7
Nc1cccc2nsnc12	7	-75	.	.	-14
COc1cc(OC)c2c(O)c3c(c(-c4c5c(c(O)c6c(OC)cc(OC)cc46)CO[C@@H](C)[C@H]5O)c2c1)[C@H](O)[C@H](C)OC3	102*	79*	-4	12	44
O=C1NN(c2ccccc2)C(=O)/C1=C\c1cccc(OC(=O)c2cccs2)c1	57*	16	-3	-34	12
COc1ccccc1/C=C/CN1CC(C)OC(C)C1 (centres undefined)	-15	15	-2	-3	79*
CN1CCN(CCC(=O)N2c3ccccc3Sc3ccc(C(F)(F)F)cc32)CC1	19	15	5	0	80*
Cc1c(Cl)cn2c(=O)cc(CN(C)Cc3nc4ccccc4c(=O)[nH]3)nc2c1Cl	11	-11	-5	6	-4
COc1ccc2c(C)cc(Sc3nnnn3-c3ccccc3)nc2c1	-4	-6	-4	31*	4
COc1cccc(Cn2c(=O)c3[nH]cnc3n(-c3ccccc3C)c2=O)c1	19	-4	.	.	9
CC(NC(=O)Cc1cccc(C(F)(F)F)c1)c1ccc(F)cc1 (centres undefined)	3	-11	3	-2	3
CCN1CCN(C(=S)NC(C)c2ccccc2)CC1 (centres undefined)	29	27	-2	-6	-7
O=S(=O)(NN1CCOCC1)c1ccc(Cl)s1	15	-21	0	0	-4
COc1cccc(NC(=O)CSc2nnc(C)s2)c1	19	-18	-1	-9	11
CCCC(=O)OCC(=O)Nc1ccc2[nH]c(=O)[nH]c2c1	26	-9	-1	-2	-11
O=C(O)CSc1nc2ccccc2n1C1CCCCC1	32	50	-2	-4	84*
COc1ccc(S(=O)(=O)/N=C2/C=CC(=O)C(C)=C2C)cc1	67*	-59	0	-7	15
COc1ccc2c(c1)nc(SCC(=O)c1ccc(Br)s1)n2C	20	0	-1	-11	84*
Cc1cc(C)n2c(SC/C(O)=C(\C#N)c3nc4ccccc4[nH]3)nnc2n1	86*	-7	-1	7	-5
Cn1c(=O)c(Nc2ccc(O)cc2)c2c3c(cccc31)C(=O)c1ccccc1-2	66*	-12	0	-38	-13
Nc1ccccc1Oc1c(F)c(F)c(Oc2ccccc2N)c(F)c1F	15	-23	6	0	-1
Cn1c(N)c(C(=O)COC(=O)[C@H](Cc2ccccc2)N2C(=O)c3ccccc3C2=O)c(=O)n(C)c1=O	15	-6	-1	3	-2

Screens as filed in PubChem.
